FAS TE block – FAS thioesterase domain inhibitors, primary screen, biochemical, fluorescence intensity, uHTS | AID 602261, 2012 | inhibition, % at 15 µM | Fatty acid synthase (Homo sapiens), P49327 | 0.67% of 360,000 active | recombinant FAS-TE, OMFH fluorogenic substrate, fluorescence endpoint;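 active = compounds whose normalised, plate-corrected inhibition of enzyme fluorescence in the single-dose primary screen is 50% or more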
Myeloid diff MLP – induction of myeloid progenitor differentiation, primary screen, cell-based, flow cytometry, MLPCN library | ER-HoxA9 myeloid progenitors, lysozyme-GFP differentiation | calls only at 10 µM | 1% of 360,000 active | AID 624256, 2012;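 active = normalized GFP-positive differentiation at or above the plate's own cutoff, the solvent-only control mean plus 3 SD; inconclusive = no clear call, values can overlap the other calls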;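 note: cells exposed to compound for four days before flow analysis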
NadD inh – inhibitors of S. aureus NadD, primary screen, biochemical, colorimetric, uHTS; Nicotinate-nucleotide adenylyltransferase NadD (Staphylococcus aureus N315); AID 602399, 2012; 0.78% of 360,000 active; purified NadD enzyme, colorimetric absorbance read-out; inhibition, % at 20 µM; in the data active = inhibition above about 26%
CendR NRP1 mod – modulators of CendR peptide binding to NRP-1, primary screen, biochemical, fluorescence polarization, uHTS; Neuropilin-1 (Homo sapiens), O14786; FAM-RPARPAR peptide binding to NRP-1; inhibition, % at 25 µM; 0.85% of 360,000 active;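 active = inhibition or corrected inhibition above about 18%, plus a signal ratio from 0.5 to 1.5, limit read from the data, passing the limit was not always enough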
CRFR2-BP antag – antagonists of CRF-BP/CRF-R2 complex, primary screen, cell-based, HEK293, calcium dye fluorescence, uHTS | CRF-induced calcium fluorescence | inhibition, % at 11.8 µM | 0.59% of 350,000 active | AID 588475, 2011;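 active = inhibition of the ligand-induced calcium signal above about 50% at the single tested concentration, limit read from the data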
Hits are given with their value; i = inactive; ? = inconclusive; nt = not tested or not shown; + = active, no number; ! = not active in a repeat. A selection: hits, their analogues and other compounds. The true share with any hit is near 3.6%.

SMILES	FAS TE block	Myeloid diff MLP	NadD inh	CendR NRP1 mod	CRFR2-BP antag
Cc1cccc(C=Nc2ccc3c4c(cccc24)CC3)c1O	i	+	i	i	i
CC(C)CNC(=O)NC1(C(F)(F)F)Oc2ccccc2O1	i	i	i	i	i
NNC(=O)c1cc2c(N3CCC(Cc4ccccc4)CC3)ncnc2s1	i	+	i	i	i
COc1ccc(S(=O)(=O)N2CCCCC2)cc1NC(=O)c1ccc([N+](=O)[O-])o1	i	i	i	i	i
O=C(COC(=O)C1CC(=O)N(Cc2ccccc2)C1)Nc1ccccc1F (stereo not drawn)	i	i	i	25.8	i
Cc1ccn2c(NC3CCCCC3)c(-c3cccc(-c4cccc(Cl)c4)c3)nc2c1	i	+	i	i	i
CC1(C)CC(=O)C(C=Nc2cc(C(=O)c3ccccc3)ccc2N)=C(O)C1	i	+	i	i	i
CNC(=O)C(C)Sc1ccc(S(=O)(=O)N2CCOCC2)cn1 (stereo not drawn)	i	i	i	21.5	i
Cc1nnc2n1NC(c1ccc(Cl)cc1)C(C(=O)N1CCC(C)CC1)S2 (stereo not drawn)	i	i	i	23	i
O=C(NCCc1nccs1)C1CCC(=O)N(CCc2ccc(Cl)cc2)C1 (stereo not drawn)	i	i	i	i	i
NC(=O)CC(NC(=O)OCc1ccccc1)C(=O)O (stereo not drawn)	i	i	i	31.0	i
C#CCOCCOCCOCCNc1nc(N2CCN(C(=O)CCCCCCCCCCNC(=O)[C@H](CO)n3cc(CCCSC)nn3)CC2)nc(N2CCN(C(=O)CCCCCCCCCCNC(=O)[C@H](CCCN=C(N)N)n3cc(C[C@@H](C)CC)nn3)CC2)n1	i	i	62	25	i
CCCN1CCC(NC(=O)Nc2ccc(OC)c(OC)c2)CC1	i	i	i	49	i
O=C(N/N=C/c1ccccn1)c1cccs1	i	i	i	i	62
COc1cc([C@@H]2[C@H]3CNCC=C3C(C#N)=C(N)C2(C#N)C#N)ccc1OC(C)C	i	+	i	i	i
Cc1ccc(C(=O)N/C(=C\c2ccc(-c3ccc(Cl)cc3)o2)C(=O)NCCCN(C)C)cc1	i	+	i	i	i
CCOC(=O)N1CCN(C(=O)C[C@@H]2C[C@@]3(C(=O)OCC)CCC=C3N(Cc3ccco3)C2=O)CC1	i	i	i	i	nt
Cc1nn(-c2ccc(N3CCOCC3)nn2)c(C)c1CCC(=O)NCc1ccc(F)cc1	i	i	i	i	i
CCCCCCCN1C(Nc2ccccc2)=NC[C@@H]1Cc1ccccc1	i	i	i	26.2	i
COCOc1ccc(/C=C/C(=O)c2c(OCOC)cc(OCOC)c(CC=C(C)C)c2O)cc1OCOC	i	?	i	i	i
Cc1ccc(C)c(S(=O)(=O)N2CCCCC2CCNC(=O)C(=O)NCc2cccnc2)c1 (stereo not drawn)	i	i	i	i	i
COc1ccc(NC(=O)CSc2nnc(C)c3ccccc23)cc1	i	i	i	i	i
S=C1NC2=C(CCCC2=C2SCCCS2)C(c2ccccc2)N1 (stereo not drawn)	i	i	i	i	i
COC(=O)C(C)(C)NC(=O)c1cccs1	i	i	i	i	i
COc1ccccc1N1CCN(Cc2cc(=O)oc3cc(C)cc(C)c23)CC1	i	i	i	i	nt
SMILES	FAS TE block	Myeloid diff MLP	NadD inh	CendR NRP1 mod	CRFR2-BP antag
COc1ccc(-c2csc(N(CCCN(C)C)C(=O)c3ccc(C)cc3)n2)cc1	i	i	i	i	i
O=C1N=C(N2CCN(c3cccc4ccccc34)CC2)S/C1=C/c1cccs1	i	i	28	i	i
Oc1cccc(C=Nc2cccc3ccccc23)c1O	i	i	45	i	i
O=C(Nc1ccc(S(=O)(=O)N2CCOCC2)cc1)c1cccnc1	i	i	i	i	i
Cc1ccc(-n2c(SCc3ccc(C(=O)O)cc3)nnc2-c2ccncc2)cc1	i	i	i	i	i
CSc1ccc(CN(C)C(=O)c2cc(=O)c3ccccc3o2)cc1	i	+	i	i	i
O=C(COC(=O)CN1C(=O)c2ccccc2C1=O)Nc1ccccc1C(F)(F)F	i	i	i	i	i
Cc1nn(-c2ccccc2)c2sc(C(=O)O)cc12	i	i	i	i	i
O=C(NNS(=O)(=O)c1ccccc1[N+](=O)[O-])c1ccccc1Cl	i	+	i	i	i
CN1C(=O)[C@H]2[C@@H](c3ccc(C(F)(F)F)cc3)N[C@]3(CCCN(Cc4ccc(Cl)cc4)C3=O)[C@H]2C1=O	i	i	i	i	i
CN(C)Cc1cc(C(F)(F)F)ccc1C(O)(c1ccccc1)c1ccccc1	i	i	i	21	i
O=C(O)c1cccc2c1Cc1cc(Cl)ccc1-2	i	i	i	24.8	i
Cc1ccc(C(=O)OCC(=O)c2cc(C)n(CC3CCCO3)c2C)cc1 (stereo not drawn)	i	i	i	i	79
COc1ccc(NC(=O)CN(C)CC(=O)Nc2cccc(F)c2)cc1Cl	i	i	i	28	i
CCN1CCN(c2cc(C)c3cc(NC(=S)N4CCCC(C)C4)ccc3n2)CC1 (stereo not drawn)	i	+	i	i	i
CC(NC(=O)CN1C(=O)NC2(CCCCCC2)C1=O)c1ccccc1 (stereo not drawn)	i	i	i	i	i
CC(C)=C1SC(N2CCCCC2)=NC1=O	i	i	i	i	i
CN1CCCN(S(=O)(=O)c2ccc3ccccc3c2)CC1	i	i	i	i	i
COc1cc(C(=O)NNC(=O)CCOc2ccccc2)cc(OC)c1OC	i	+	i	i	i
C[C@]12C(=O)N(c3ccc(F)cc3)C(=O)N1[C@@H]1c3ccccc3OC[C@@H]1[C@H]2c1ccccc1	i	i	i	i	i
COc1cc2ccccc2cc1C(=O)N(CCN(C)C)c1nc2c(OC)ccc(OC)c2s1	i	?	i	i	72
Cc1n[nH]c(=O)c2c(NC(=O)CSc3nnc(C4CC4)n3C)oc(C)c12	i	i	i	i	i
Cn1cc(-c2cc(C(=O)O)on2)cn1	i	i	i	25	i
CN(C)S(=O)(=O)N1CCN(c2ccc([N+](=O)[O-])c(N3CCOCC3)c2)CC1	i	i	i	i	i
O=C(/C=C/c1cn(-c2ccccc2)nc1-c1ccccc1)Nc1ccc(C(=O)O)cc1	i	i	i	i	i
SMILES	FAS TE block	Myeloid diff MLP	NadD inh	CendR NRP1 mod	CRFR2-BP antag
N#Cc1ccc(CSc2nnc(-c3ccncc3)o2)cc1	i	i	i	i	i
N#Cc1ccc[n+](CC(=O)c2ccc(Cl)cc2)c1	i	+	i	i	i
Cc1ccc(CNS(=O)(=O)c2ccc(Cl)s2)cc1	i	i	i	i	i
Cn1ncc2c(N3CCC(Cc4ccccc4)CC3)ncnc21	i	i	i	i	i
c1ccc(CSc2nnc(-c3ccncc3)o2)cc1	i	i	i	26	i
OCCN1CCN(c2ncnc3c2ncn3[C@H]2CN(Cc3cccnc3)C[C@@H](CO)O2)CC1	i	?	i	i	nt

High-throughput results as filed in PubChem.
